“And” between values parts separate entries of the source, which are not always exact repeats. Equal values may be shown once. More than one record can exist for a structure, and the calls need not agree. The source made the active and inactive calls. How the source made its calls: active means hit-call score of the fitted dose curve at least 0.9, where 1 is the maximum; inactive means score below 0.9.
Legend:
[1] = read-out: serum amyloid A (SAA), SAA1 (gene 6288); test: BSK_CASM3C_SAA: BioMAP Diversity Plus: CASM3C Assay for serum amyloid A (SAA) Biomarker Activity (AID 2283049); conditions: primary human coronary artery smooth muscle cells; actives raise or lower the signal;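 further: SAA protein level quantified by ELISA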
[2] = BSK_CASM3C_SRB: Viability Assessment in the BioMAP Diversity Plus: CASM3C Assay (AID 2283050); conditions: primary human coronary artery smooth muscle cells;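 further: total protein by SRB staining as cytotoxicity measure in parallel cultures; cells exposed to compound for 24 h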
[3] = read-out: Thrombomodulin, THBD (gene 7056); test: BSK_CASM3C_Thrombomodulin: BioMAP Diversity Plus: CASM3C Assay for Thrombomodulin Biomarker Activity (AID 2283051); conditions: primary human coronary artery smooth muscle cells; actives raise or lower the signal;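 further: thrombomodulin protein level measured by ELISA 24 h after dosing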
[4] = read-out: Tissue Factor, F3 (gene 2152); test: BSK_CASM3C_TissueFactor: BioMAP Diversity Plus: CASM3C Assay for Tissue Factor Biomarker Activity (AID 2283052); conditions: primary human coronary artery smooth muscle cells; actives raise or lower the signal;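 further: cell surface tissue factor protein level read by ELISA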
[5] = read-out: Interferon-gamma inducible Protein 10 (IP10), CXCL10 (gene 3627); test: BSK_hDFCGF_IP10: BioMAP Diversity Plus: hDFCGF Assay for Interferon-gamma inducible Protein 10 (IP10) Biomarker Activity (AID 2283053); conditions: primary human foreskin fibroblasts; actives raise or lower the signal
Outline: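 IP-10 levels, quantified by ELISA, are taken from human foreskin fibroblast cultures 24 h after chemical treatment, with DMSO serving as negative control and baseline for bidirectional analysis.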

[6] = read-out: Urokinase-type plasminogen activator receptor (uPAR), PLAUR (gene 5329); test: BSK_CASM3C_uPAR: BioMAP Diversity Plus: CASM3C Assay for Urokinase-type plasminogen activator receptor (uPAR) Biomarker Activity (AID 2283054); conditions: primary human coronary artery smooth muscle cells; actives raise or lower the signal;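 further: cell-surface uPAR protein level quantified by ELISA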
[7] = read-out: Vascular cell adhesion molecule 1 (VCAM1), VCAM1 (gene 7412); test: BSK_CASM3C_VCAM1: BioMAP Diversity Plus: CASM3C Assay for Vascular cell adhesion molecule 1 (VCAM1) Biomarker Activity (AID 2283055); conditions: primary human coronary artery smooth muscle cells; actives raise or lower the signal;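 further: VCAM-1 protein level quantified by ELISA on the cells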
[8] = read-out: Collagen III, COL3A1 (gene 1281); test: BSK_hDFCGF_CollagenIII: BioMAP Diversity Plus: hDFCGF Assay for Collagen III Biomarker Activity (AID 2283056); conditions: primary human foreskin fibroblasts; actives raise or lower the signal
Outline: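 ELISA read-out of collagen III from human skin fibroblast cultures sampled 24 h post-dosing. Values were derived by bidirectional fitting relative to the DMSO vehicle control.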

[9] = read-out: Epidermal growth factor receptor (EGFR), EGFR (gene 1956); test: BSK_hDFCGF_EGFR: BioMAP Diversity Plus: hDFCGF Assay for Epidermal growth factor receptor (EGFR) Biomarker Activity (AID 2283057); conditions: primary human foreskin fibroblasts; actives raise or lower the signal
Outline: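 Measured by ELISA: EGFR levels on primary human foreskin fibroblasts 24 h after chemical treatment, analysed relative to DMSO with bidirectional fitting.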

[10] = read-out: Interleukin-8 (IL8), CXCL8 (gene 3576); test: BSK_hDFCGF_IL8: BioMAP Diversity Plus: hDFCGF Assay for Interleukin-8 (IL8) Biomarker Activity (AID 2283058); conditions: primary human foreskin fibroblasts; actives raise or lower the signal
Outline: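 Cells used are human skin primary fibroblasts. Chemical is added, cultures run 24 h, then IL-8 is quantified by ELISA, and gain or loss versus DMSO control is fitted in both directions.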

Measured: AC50

COP(=O)(CCC(=O)NCO)OC
inactive: all assays above

CC(O)C(F)(F)C(F)(F)F (stereo not given)
inactive: [1] | [2] | [3] | [4] | [5] | [6] | [7] | [8] | [10]
active: [3] 3.08 µM

CC(C)(C)OOC(C)(C)C
inactive: all assays above

ClC(Cl)=C(c1ccc(Cl)cc1)c1ccccc1Cl
active: [2] 28.2 µM | [4] 24 µM | [5] 3.72 µM | [6] 32.6 µM | [7] 20 µM | [8] 2.45 µM | [9] 4.82 µM | [10] 4.15 µM
inactive: [1] | [3]

CCC(C)(C)c1ccc(O)cc1
inactive: all assays above

CCCCc1ccccc1
inactive: all assays above

O=c1ssc(Cl)c1Cl
inactive: [3]
active: [1] 1.4 µM | [2] 3.99 µM | [4] 6.61 µM | [5] 3.7 µM | [6] 6.83 µM | [7] 4.48 µM | [8] 8.15 µM | [9] 3.16 µM | [10] 13.1 µM

O=C(O)C(F)(OC(F)(F)C(F)(F)C(F)(F)F)C(F)(F)F (stereo not given)
active: [3] 2.48 µM
inactive: [1] | [2] | [3] | [4] | [5] | [6] | [7] | [8] | [10]

O=[N+]([O-])c1ccccc1
inactive: all assays above

[N-]=[N+]=[N-]
inactive: all assays above

CC(Cc1ccc(OCC(=O)O)cc1)NCC(O)c1csc(C(F)(F)F)n1 (stereo not given)
inactive: all assays above

CCOP(=S)(OCC)SCS(=O)(=O)CC
inactive: all assays above

CCCCOCCOP(=O)(OCCOCCCC)OCCOCCCC
active: [4] 1.99 µM | [7] 0.016 µM | [8] 0.016 µM
inactive: all other assays above

CC(C)Nc1ccc(Nc2ccccc2)cc1
inactive: [9]
active: [1] 32.8 µM | [2] 26.3 µM | [3] 36.6 µM | [4] 13.4 µM | [5] 5.88 µM | [6] 32.9 µM | [7] 27.5 µM | [8] 8.09 µM | [10] 14 µM

OCC(F)(F)OC(F)(F)C(F)(F)OC(F)(F)C(F)(F)OC(F)(F)F
inactive: [1] | [3] | [4] | [5] | [6] | [7] | [8] | [9] | [10]
active: [1] 35 µM | [2] 32.9 µM and 44.3 µM | [7] 30 µM

C=CC(=O)OCC(F)(F)C(F)F
active: [1] 30 µM | [2] 39.8 µM and 43.6 µM | [3] 37.3 µM and 24.9 µM | [5] 34.9 µM and 29.2 µM | [7] 23.9 µM and 21.1 µM | [8] 994 nM and 23.9 µM | [10] 49.8 µM and 48.3 µM
inactive: [1] | [4] | [6]

COCCOCCO
inactive: all assays above

Nc1ccc2ccccc2c1
active: [3] 12.5 µM
inactive: all other assays above

O=S(=O)(F)C(F)(F)C(F)(F)C(F)(F)C(F)(F)C(F)(F)C(F)(F)C(F)(F)C(F)(F)F
inactive: all assays above

O=S1(=O)OCC2C(CO1)C1(Cl)C(Cl)=C(Cl)C2(Cl)C1(Cl)Cl (stereo not given)
active: [1] 23.2 µM | [3] 20 µM | [4] 20.9 µM | [6] 30.1 µM
inactive: all other assays above

O=C(O)C(F)(F)C(F)(F)C(=O)O
active: [5] 17.2 µM
inactive: [1] | [2] | [3] | [4] | [5] | [6] | [7] | [8] | [10]

CCNc1nc(Cl)nc(NC(C)(C)C)n1
inactive: all assays above

Cc1cccc(N)c1
inactive: all assays above

O=C(O)C(F)(F)OC(F)(F)C(F)(F)OC(F)(F)C(=O)O
inactive: all assays above

c1ccc2c(c1)Nc1ccccc1S2
active: [3] 0.542 µM | [5] 20 µM
inactive: all other assays above

OCC(F)(F)OC(F)(F)C(F)(F)OC(F)(F)C(F)(F)OC(F)(F)CO
active: [5] 26.5 µM and 24.2 µM | [8] 14.9 µM
inactive: [1] | [2] | [3] | [4] | [6] | [7] | [8] | [9] | [10]

CN(C)C(=O)Cl
inactive: all assays above

CCN(CC)c1ccccc1
inactive: all assays above

CCOP(=S)(OCC)SCn1nnc2ccccc2c1=O
inactive: all assays above

Nc1ccc(Cl)cc1
not listed: [9]
inactive: all other assays above

c1ccc(OP(Oc2ccccc2)Oc2ccccc2)cc1
not listed: [9]
inactive: all other assays above

c1nc[nH]n1
inactive: all assays above

O=P(OCC(Br)CBr)(OCC(Br)CBr)OCC(Br)CBr (stereo not given)
inactive: all assays above

CC(Cl)CN(C)C (stereo not given)
active: [6] 0.177 µM
not listed: [9]
inactive: all other assays above

NC(=O)C(F)(F)C(F)(F)F
inactive: all assays above

N#Cc1cc([N+](=O)[O-])ccc1N
inactive: all assays above

COC(=O)C(F)(F)C(F)(F)OC(F)(C(F)(F)F)C(F)(F)OC(F)=C(F)F (stereo not given)
active: [5] 5.35 µM and 2.92 µM
inactive: all other assays above

O=C(O)C(F)(F)OC(F)(F)C(F)(F)OC(F)(F)F
inactive: all assays above

COP(=O)(O)OC
inactive: all assays above

From PubChem BioAssay (EPA / NIEHS)
